The record followed here is PubChem BioAssay.

Calls of active or inactive are those of the source.

Assay [1] can be described thus: small molecules captured by biotinylated probe aFSTL3 – biochemical, small-molecule microarray, fluorescence 635/667, stem cell growth factor project, primary screen (AID 1064).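 Further: measures binding of the biotinylated anti-FSTL3 antibody to printed compounds.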 The conditions noted are these: higher = more signal.
Assay [2] can be described thus: binders from COS7 lysate, DM2A8 probe, primary screen, torsin A project, cell lysate, small-molecule microarray, fluorescence 635/667 (AID 1065). The following applies: higher = more signal, COS7 lysate expressing mutant human TOR1A.
A short description of assay [3]: small molecules captured by biotinylated probe aFGF2 – biochemical, small-molecule microarray, fluorescence 635/667, stem cell growth factor project, primary screen (AID 1067).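 Further: measures binding of biotinylated aFGF2 protein to printed compounds on slides; z-score merges feature fluorescence and signal-to-noise across triplicate slides.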 The following applies: higher = more signal.
Assay [4] in a line: small molecules captured by biotinylated probe aFGF10 – biochemical, small-molecule microarray, fluorescence 635/667, stem cell growth factor project, primary screen (AID 1071).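 Further: score merges 667 nm spot intensity and signal to noise from triplicate slides.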 The following applies: higher = more signal.
Assay [5] concerns the target Neurogenic locus notch homolog protein 2 (Homo sapiens) (UniProt Q04721). Kind of assay: small molecules binding Notch2 protein – biochemical, small-molecule microarray, 635 nm fluorescence, stem cell growth factors, primary screen (AID 1073). The conditions noted are these: higher = more signal.
Assay [6] has as its target Pro-neuregulin-1, membrane-bound isoform (Homo sapiens) (UniProt Q02297). Kind of assay: small molecules binding neuregulin-1 protein – biochemical, small-molecule microarray, fluorescence 635/667, psychiatric disease protein project, primary screen (AID 1075).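 Further: score combines 667 nm spot fluorescence with signal to noise.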 The following applies: NRG1 binding, 635 nm fluorescence, higher = more signal.
In assay [7] the test system is Neuregulin-1 EGF-like domain. Kind of assay: small molecules binding NRG1 EGF domain – biochemical, small-molecule microarray, 635 nm fluorescence, primary screen (AID 1081).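 Further: binding of the protein to compounds printed on small-molecule microarray slides.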 The conditions noted are these: higher = more signal.
Assay [8] is described as follows: FRG1 expression reporter modulators in myotubes – cell-based, C2C12 myotubes, firefly/Renilla luciferase, luminescence, FRG1 inhibition for FSHD, primary screen (AID 1084). The following applies: FRG1 promoter luciferase, higher = more signal, called active from +8 up or from −8 down.
Assay [9] can be described thus: small molecules captured by biotinylated probe aFST – biochemical, small-molecule microarray, fluorescence 635/667, stem cell growth factor project, primary screen (AID 1086).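 Further: score merges 667 nm fluorescence with signal-to-noise of each printed compound spot.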 The following applies: higher = more signal.
Assay [10] in a line: binders of probe aHhip on microarray, primary screen, stem cell growth factor project, biochemical, small-molecule microarray, fluorescence 635/667 (AID 1087).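 Further: score merges spot fluorescence at 667nm with spot signal to noise ratio.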 The conditions noted are these: higher = more signal.
The test system of assay [11] is PRMT1 (protein arginine N-methyltransferase 1). Kind of assay: small molecules binding arginine methyltransferase PRMT1 – biochemical, small-molecule microarray, 635 nm fluorescence, primary screen (AID 1088).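 Further: binding of Prmt1 protein to compounds spotted on small-molecule microarray slides.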 The following applies: higher = more signal.
Assay [12] is described as follows: growth effects on S. cerevisiae YJM789 – YJM789 clinical isolate, OD600, 24 h, basal, primary screen (AID 1089).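 Further: growth of clinical yeast isolate S. cerevisiae YJM 789 seeded 1000 cells per well; test concentration not given here.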 The following applies: higher = more signal, called active from +8 up or from −8 down.
Assay [13] in a line: S. pombe growth modifiers, basal conditions – strain 972, OD600, 24 h, no modulator, primary screen (AID 1090).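 Further: basal condition with compound alone and no growth modifier present; test concentration not given here.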 The conditions noted are these: S. pombe 972 growth, higher = more signal, called active from +8 up or from −8 down.
Assay [14] in a line: budding yeast growth modifiers under rapamycin – strain BY4716, OD600, 96 h, primary screen (AID 1091). Further: test concentration not given here. The following applies: S. cerevisiae BY4716 + rapamycin, higher = more signal, called active from +8 up or from −8 down.
The target of assay [15] is Torsin-1A-interacting protein 2 (Homo sapiens) (UniProt Q8NFQ8). Kind of assay: small molecules binding lysate-expressed LULL1 – cell lysate, human LULL1 lysate, 635/667 nm fluorescence, primary screen (AID 1092).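 Further: probe is lysate of COS7 cells overexpressing human LULL1; score merges per-feature 667 nm fluorescence with signal-to-noise.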 The following applies: small-molecule microarray, hLULL1 lysate binding, 635 nm fluorescence; higher = more signal.
Assay [16] in a line: optical density change of DRC41 E. coli – strain DRC41, OD650, 24 h, E. coli filamentation project, primary screen (AID 1093).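 Further: MC1000 strain lacking acrAB efflux and sulA so SOS filamentation is blocked; test concentration not given here.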 The following applies: E. coli DRC41 growth, higher = more signal, called active from +8 up or from −8 down.
The nature of assay [17]: probe aLefty2 binding to arrayed compounds – biochemical, biotinylated probe, 635/667 nm fluorescence, primary screen (AID 1094).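 Further: score merges spot fluorescence near 667 nm with spot signal-to-noise ratio.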 The conditions noted are these: small-molecule microarray, higher = more signal.
The test system of assay [18] is Noggin (protein binding on small-molecule microarray). Kind of assay: small molecules binding Noggin protein – biochemical, 635/667 nm fluorescence, primary screen (AID 1095).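 Further: score merges 667 nm feature fluorescence with signal to noise over triplicate slides.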 The conditions noted are these: 635 nm fluorescence, higher = more signal.
Assay [19] addresses Neurogenic locus notch homolog protein 3 (Homo sapiens) (UniProt Q9UM47). Kind of assay: small molecules binding NOTCH3 protein – biochemical, 635/667 nm fluorescence, primary screen (AID 1096). The following applies: small-molecule microarray, 635 nm fluorescence, higher = more signal.
A short description of assay [20]: probe aEGFR binding to arrayed compounds – biochemical, biotinylated probe, 635/667 nm fluorescence, primary screen (AID 1097).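 Further: probe is a biotinylated anti-EGFR antibody binding compounds printed on slides; score combines fluorescence near 667 nm and signal to noise of each spot.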 The following applies: small-molecule microarray, higher = more signal.

Neurogenic locus notch homolog protein 2 (Homo sapiens), sequence (Q04721 whole entry, looked up, canonical isoform): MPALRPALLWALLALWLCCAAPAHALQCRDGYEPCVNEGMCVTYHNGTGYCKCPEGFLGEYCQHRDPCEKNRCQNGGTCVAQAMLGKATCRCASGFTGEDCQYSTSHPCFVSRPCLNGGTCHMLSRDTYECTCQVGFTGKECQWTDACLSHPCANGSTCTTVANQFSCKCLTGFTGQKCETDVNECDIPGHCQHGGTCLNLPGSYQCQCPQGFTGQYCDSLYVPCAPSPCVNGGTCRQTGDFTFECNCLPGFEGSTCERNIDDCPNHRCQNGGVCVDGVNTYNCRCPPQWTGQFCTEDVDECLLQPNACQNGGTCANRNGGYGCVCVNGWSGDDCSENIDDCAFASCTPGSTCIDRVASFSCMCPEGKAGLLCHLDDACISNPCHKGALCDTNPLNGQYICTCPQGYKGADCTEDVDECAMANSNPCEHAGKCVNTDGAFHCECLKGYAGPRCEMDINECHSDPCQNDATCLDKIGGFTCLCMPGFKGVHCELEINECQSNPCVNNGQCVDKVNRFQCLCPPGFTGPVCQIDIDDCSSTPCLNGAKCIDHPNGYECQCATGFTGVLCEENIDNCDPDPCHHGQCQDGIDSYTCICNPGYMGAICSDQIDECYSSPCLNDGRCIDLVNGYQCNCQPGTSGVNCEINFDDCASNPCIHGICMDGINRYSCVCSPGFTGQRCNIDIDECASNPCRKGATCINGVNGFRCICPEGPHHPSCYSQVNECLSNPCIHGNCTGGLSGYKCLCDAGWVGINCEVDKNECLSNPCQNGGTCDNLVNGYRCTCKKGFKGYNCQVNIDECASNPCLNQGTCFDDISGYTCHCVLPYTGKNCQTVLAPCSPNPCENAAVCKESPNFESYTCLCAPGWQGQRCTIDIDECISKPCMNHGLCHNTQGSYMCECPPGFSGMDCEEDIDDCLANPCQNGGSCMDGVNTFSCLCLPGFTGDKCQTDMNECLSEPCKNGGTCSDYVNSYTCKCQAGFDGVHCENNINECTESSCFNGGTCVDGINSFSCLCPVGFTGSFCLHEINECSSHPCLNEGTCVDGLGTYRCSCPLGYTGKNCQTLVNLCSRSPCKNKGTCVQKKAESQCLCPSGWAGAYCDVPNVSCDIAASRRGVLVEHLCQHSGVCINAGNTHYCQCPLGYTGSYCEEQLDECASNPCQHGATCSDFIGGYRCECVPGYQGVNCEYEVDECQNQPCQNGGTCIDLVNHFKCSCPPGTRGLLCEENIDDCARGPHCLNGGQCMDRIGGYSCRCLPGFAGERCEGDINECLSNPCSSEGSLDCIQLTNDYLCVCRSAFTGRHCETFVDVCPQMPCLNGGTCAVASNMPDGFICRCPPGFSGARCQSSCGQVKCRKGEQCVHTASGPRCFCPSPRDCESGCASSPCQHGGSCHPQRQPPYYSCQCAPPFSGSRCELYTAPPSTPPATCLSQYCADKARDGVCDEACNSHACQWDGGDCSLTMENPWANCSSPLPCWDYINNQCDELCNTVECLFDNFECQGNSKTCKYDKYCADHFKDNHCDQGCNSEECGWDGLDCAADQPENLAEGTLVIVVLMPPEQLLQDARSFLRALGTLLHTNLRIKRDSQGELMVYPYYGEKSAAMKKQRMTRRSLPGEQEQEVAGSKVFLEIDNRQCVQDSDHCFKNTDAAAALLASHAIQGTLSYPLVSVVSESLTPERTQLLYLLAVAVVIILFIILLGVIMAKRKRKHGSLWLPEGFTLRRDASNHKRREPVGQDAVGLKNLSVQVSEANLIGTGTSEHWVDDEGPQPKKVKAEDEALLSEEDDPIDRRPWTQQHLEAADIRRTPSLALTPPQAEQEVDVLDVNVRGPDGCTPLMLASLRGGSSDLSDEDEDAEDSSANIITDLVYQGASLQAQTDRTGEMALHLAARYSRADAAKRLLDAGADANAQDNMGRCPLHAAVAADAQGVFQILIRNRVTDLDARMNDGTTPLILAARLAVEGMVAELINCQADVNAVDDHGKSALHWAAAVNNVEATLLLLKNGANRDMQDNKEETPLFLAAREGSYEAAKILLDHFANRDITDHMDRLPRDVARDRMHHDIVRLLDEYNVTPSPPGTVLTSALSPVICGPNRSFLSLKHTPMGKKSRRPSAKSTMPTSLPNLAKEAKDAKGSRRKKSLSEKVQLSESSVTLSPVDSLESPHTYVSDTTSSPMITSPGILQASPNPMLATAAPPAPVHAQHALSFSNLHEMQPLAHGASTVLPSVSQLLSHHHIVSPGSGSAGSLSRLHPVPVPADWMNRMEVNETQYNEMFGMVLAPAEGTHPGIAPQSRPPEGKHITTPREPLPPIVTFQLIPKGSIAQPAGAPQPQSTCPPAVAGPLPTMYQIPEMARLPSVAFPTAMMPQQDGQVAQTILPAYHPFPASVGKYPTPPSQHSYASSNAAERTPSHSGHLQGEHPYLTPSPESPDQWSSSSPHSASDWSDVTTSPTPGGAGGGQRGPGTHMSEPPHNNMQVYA
Torsin-1A-interacting protein 2 (Homo sapiens), sequence (Q8NFQ8 whole entry, looked up): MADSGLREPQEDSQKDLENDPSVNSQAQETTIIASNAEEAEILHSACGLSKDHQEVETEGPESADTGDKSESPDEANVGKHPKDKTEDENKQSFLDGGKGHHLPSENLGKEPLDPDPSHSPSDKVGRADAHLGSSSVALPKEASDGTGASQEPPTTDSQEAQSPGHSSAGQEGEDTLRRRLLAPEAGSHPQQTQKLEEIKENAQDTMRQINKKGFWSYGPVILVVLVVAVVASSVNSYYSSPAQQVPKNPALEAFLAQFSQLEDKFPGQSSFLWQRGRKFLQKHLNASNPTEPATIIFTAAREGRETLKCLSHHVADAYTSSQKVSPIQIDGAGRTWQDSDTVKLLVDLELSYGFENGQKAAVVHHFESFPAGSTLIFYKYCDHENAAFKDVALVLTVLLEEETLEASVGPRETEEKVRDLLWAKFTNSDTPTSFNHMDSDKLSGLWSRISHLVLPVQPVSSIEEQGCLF
Pro-neuregulin-1, membrane-bound isoform (Homo sapiens), sequence (Q02297 whole entry, looked up, the tested form may be a part, canonical isoform): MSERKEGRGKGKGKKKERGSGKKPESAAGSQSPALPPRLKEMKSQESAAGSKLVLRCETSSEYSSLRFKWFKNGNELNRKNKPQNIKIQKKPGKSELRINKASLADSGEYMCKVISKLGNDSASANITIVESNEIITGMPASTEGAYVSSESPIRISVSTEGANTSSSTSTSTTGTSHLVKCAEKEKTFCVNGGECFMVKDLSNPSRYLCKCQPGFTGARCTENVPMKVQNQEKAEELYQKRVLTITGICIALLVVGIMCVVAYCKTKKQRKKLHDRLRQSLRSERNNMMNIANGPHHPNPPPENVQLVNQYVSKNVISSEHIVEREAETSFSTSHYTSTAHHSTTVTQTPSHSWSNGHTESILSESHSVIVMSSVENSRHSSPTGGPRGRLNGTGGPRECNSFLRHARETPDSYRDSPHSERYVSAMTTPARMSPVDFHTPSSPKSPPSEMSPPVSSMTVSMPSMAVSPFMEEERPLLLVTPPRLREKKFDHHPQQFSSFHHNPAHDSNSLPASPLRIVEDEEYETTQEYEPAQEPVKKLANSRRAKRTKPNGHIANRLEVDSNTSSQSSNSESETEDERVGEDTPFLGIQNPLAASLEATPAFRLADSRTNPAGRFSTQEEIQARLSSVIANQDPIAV

As for `O=C(NC1CC1)[C@@H]1c2ccccc2C(=O)N(Cc2cc(F)cc(C(F)(F)F)c2)[C@H]1c1ccc(CO)cc1`, the composite z-score in assay [1] is 0.388; in [2] it was 0.195; in assay [3], -0.172; in assay [4], 0.327; in [5] it was -0.697; in [6], -0.13. The composite z-score in assay [7] was 1.04; in [9], 0.254; in [10], -0.194; in assay [11], 1.35; in assay [15], 2.85; in [17], 0.0351. Besides, the composite z-score in [18] is 0.235; in assay [19], -0.418; in assay [20], -0.177. Besides, the z-score in assay [8] is -0.594 (inactive); in assay [12], -1.02 (inactive); in [13], -1.15 (inactive); in assay [14] it was -0.926 (inactive); in assay [16], -0.213 (inactive).

With `CCOC(=O)C1=C[C@@H](C(C)C)N(S(=O)(=O)c2ccc(C)cc2)[C@H]1c1ccccc1F`, the composite z-score is -0.487 in [1]; 0.267 in assay [2]; -0.0924 in assay [3]; 0.817 in [4]; 1.65 in [5]; 1.23 in assay [6]. Further, the composite z-score in assay [7] is 1.1; in assay [9] it was 0.904; in [10], -0.305; in [11], 1.58; in assay [15], 2.8; in assay [17], 0.142. The composite z-score in assay [18] is 0.351; in [19], 1.06; in assay [20], 0.0353. Moreover, the z-score is -1.83 (inactive) in assay [8]; -0.413 (inactive) in assay [12]; 1.51 (inactive) in assay [13]; 7.3 (inactive) in assay [14]; -0.816 (inactive) in assay [16].

As for `NCCCCCNC(=O)[C@H]1C[C@H]2C(=O)N3CCC[C@H]3C(=O)N2[C@H]1c1ccc(O)cc1`, the composite z-score in [1] was found to be 1.39; in [2] it was 1.06; in assay [3] it was 0.197; in [4], 0.457; in assay [5] it was 0.698; in assay [6], 1.62. The composite z-score turned out to be 1.23 in [7]; 1.52 in [9]; 0.399 in [10]; 1.56 in assay [11]; 2.58 in assay [15]; 0.821 in assay [17]. The figures for the composite z-score in assay [18], in [19] and in assay [20] were 0.813, 0.573 and 0.426, respectively. The z-score in [8] was 0.0225 (inactive); in assay [12], -0.948 (inactive); in [13], -0.283 (inactive); in [14], -0.507 (inactive); in assay [16] it was -0.346 (inactive).

With `COC(=O)[C@@]1(Cc2ccc(F)cc2)[C@H]2c3cc(C(=O)N(C)C)n(Cc4cc(C)n(C)n4)c3C[C@H]2CN1C(=O)c1ccccc1`, the composite z-score in assay [1] is 0.274; in assay [2], 0.85; in [3], -0.19; in assay [4] it was 0.515; in assay [5], 1.61; in assay [6], 1.66. For the same compound, the composite z-score in assay [7] worked out at 1.29; in [9] it was 0.967; in assay [10], 0.0139; in [11], 1.02; in assay [15] it was 3.09; in assay [17] it was 0.629. Moreover, the composite z-score in assay [18] is -0.421; in [19], 1.01; in assay [20], 0.14. Moreover, the z-score is 0.0894 (inactive) in assay [8]; 0.619 (inactive) in [12]; 0.456 (inactive) in assay [13]; -0.109 (inactive) in [14]; -0.38 (inactive) in assay [16].

Turning to `O=C1C2C=CC(C(O)C=Cc3ccc([N+](=O)[O-])cc3)N(n3cnnc3)C2C(=O)N1Cc1ccccc1` (stereo not given), the composite z-score came to 0.246 in [1]; 1.31 in assay [2]; 0.0575 in [3]; 0.375 in assay [4]; 1.27 in assay [5]; 1.77 in assay [6]. Besides, the composite z-score in assay [7] was 1.19; in assay [9], 1.09; in assay [10], -0.226; in assay [11], 0.934; in assay [15] it was 1.92; in assay [17], 0.292. Further, the composite z-score in [18] is -0.0663; in [19], 0.989; in [20] it was -0.0703. For the same compound, the z-score is 0.422 (inactive) in assay [8]; -0.785 (inactive) in [12]; -3.83 (inactive) in assay [13]; -0.0166 (inactive) in assay [14]; -0.0783 (inactive) in [16].
